Records with an inconclusive call do not appear. A call without a number means that no potency is given here. Calls of active or inactive are those of the source. Calls follow the shape of the dose curve; as a rule, active = well fitted inhibition curve with a large enough effect; inconclusive = small, poorly fitted or top-dose-only effect; inactive = flat fitted curve, though single readings scatter.
Each compound was assayed against Ubiquitin carboxyl-terminal hydrolase 1 (Homo sapiens) (UniProt O94782) (assay: Inhibitors of USP1/UAF1: Pilot qHTS (AID 504865; also: nearly all actives have a fitted effect of over 35% in size)). Settings: purified USP1/UAF1, Ub-rhodamine cleavage fluorescence; series mostly up to 114 µM.
In short: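 1nM USP1/UAF1 + cpd, 15 min RT; start w/ Ub-Rho 150nM final; kinetic FL 480/540 nm, 6 reads q60 s. Buffer 50mM HEPES pH 7.8, 0.5mM EDTA, 1mM TCEP, 0.01% Tween-20, 0.1 mg/ml BSA.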
Potency is read from the fitted curve at half-maximal effect.

Ubiquitin carboxyl-terminal hydrolase 1 (Homo sapiens), sequence (O94782 whole entry, looked up): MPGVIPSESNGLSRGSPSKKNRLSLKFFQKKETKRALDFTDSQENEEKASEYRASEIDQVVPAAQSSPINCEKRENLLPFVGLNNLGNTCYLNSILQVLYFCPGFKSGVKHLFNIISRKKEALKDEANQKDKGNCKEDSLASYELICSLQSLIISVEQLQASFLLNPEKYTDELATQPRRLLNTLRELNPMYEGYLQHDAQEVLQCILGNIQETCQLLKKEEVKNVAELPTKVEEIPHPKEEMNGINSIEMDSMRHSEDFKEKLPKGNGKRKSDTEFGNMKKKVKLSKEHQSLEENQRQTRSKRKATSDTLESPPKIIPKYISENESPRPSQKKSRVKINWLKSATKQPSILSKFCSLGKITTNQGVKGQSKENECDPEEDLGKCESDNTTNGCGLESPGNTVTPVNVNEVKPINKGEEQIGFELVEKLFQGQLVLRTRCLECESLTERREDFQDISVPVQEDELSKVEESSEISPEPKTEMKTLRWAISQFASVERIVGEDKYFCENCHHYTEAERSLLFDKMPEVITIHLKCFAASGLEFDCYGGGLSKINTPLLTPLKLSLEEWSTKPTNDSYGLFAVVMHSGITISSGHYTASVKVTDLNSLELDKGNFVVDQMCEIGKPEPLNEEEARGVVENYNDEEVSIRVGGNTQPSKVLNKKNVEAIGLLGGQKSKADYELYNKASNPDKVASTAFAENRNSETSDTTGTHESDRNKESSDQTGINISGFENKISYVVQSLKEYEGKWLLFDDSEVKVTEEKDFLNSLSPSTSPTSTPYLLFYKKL

Row | SMILES | Potency
1 | NC(CS)C(=O)O (stereo not drawn) | inactive
2 | NC(=O)C(=O)N/N=C/c1ccc([N+](=O)[O-])o1 | inactive
3 | CCCCCC=CCC=CCCCCCCCC(=O)OCC | inactive
4 | CCCCC(CC)CN=C(N)NC(N)=NCCCCCCN=C(N)NC(N)=NCC(CC)CCCC (stereo not drawn) | 22.4 µM (active)
5 | Clc1ccc2c(c1)CCc1cccnc1C2=C1CCNCC1 | inactive
6 | CCOc1ccc(NC(=O)CC(C)O)cc1 (stereo not drawn) | inactive
7 | c1ccc(OCc2ccc(CCCN3CCOCC3)cc2)cc1 | inactive
8 | Cc1c(C(N)=O)cc([N+](=O)[O-])cc1[N+](=O)[O-] | inactive
9 | CC(=O)OCC(=O)[C@@]1(OC(C)=O)[C@@H](C)C[C@H]2[C@@H]3C[C@H](F)C4=CC(=O)C=C[C@]4(C)[C@@]3(F)[C@@H](O)C[C@@]21C | inactive
10 | CCCCCCCCCCCCCCCC[N+](C)(C)CC | 17.8 µM (active)
11 | CCCCc1nc(Cl)c(CO)n1Cc1ccc(-c2ccccc2-c2nn[nH]n2)cc1 | inactive
12 | CO/N=C1\CN(c2nc3c(cc2F)c(=O)c(C(=O)O)cn3C2CC2)CC1CN (stereo not drawn) | inactive
13 | CCCCOc1cc(C(=O)NCCN(CC)CC)c2ccccc2n1 | inactive
14 | O=C1OCCN1/N=C/c1ccc([N+](=O)[O-])o1 | inactive
15 | CC(=O)OCC(=O)NCCCOc1cccc(CN2CCCCC2)c1 | inactive
16 | Nc1ccc(/C=C/c2ccc(N)cc2S(=O)(=O)O)c(S(=O)(=O)O)c1 | inactive
17 | CN(C(=O)CN(CCO)CC(=O)N(C)C(C)(C)Cc1ccccc1)C(C)(C)Cc1ccccc1 | inactive

Row | SMILES | Potency
18 | CCCCCCCCCCOCC(O)CN (stereo not drawn) | inactive
19 | Oc1cc(O)c2c(c1)O[C@H](c1ccc(O)c(O)c1)[C@H](O)C2 | inactive
20 | Cc1c(C)n(CCN(C)C)c2ccc(C(=O)OCCN(C)C)cc12 | inactive
21 | CC(=O)N(O)CCCCCNC(=O)CCC(=O)N(O)CCCCCNC(=O)CCC(=O)N(O)CCCCCN | inactive
22 | Cc1ccnc(NS(=O)(=O)c2ccc(N)cc2)n1 | inactive
23 | C[C@H]1[C@H](NC(=O)/C(=N/OC(C)(C)C(=O)O)c2csc(N)n2)C(=O)N1S(=O)(=O)O (stereo in doubt) | inactive
24 | Cc1ccc(O)c2ncccc12 | inactive
25 | CCN1CCCC1=O | inactive
26 | CCCN1CCCC[C@H]1C(=O)Nc1c(C)cccc1C | inactive
27 | NC(CO)(CO)CO | inactive
28 | COCc1c(C(C)C)nc(C(C)C)c(/C=C/[C@@H](O)C[C@@H](O)CC(=O)O)c1-c1ccc(F)cc1 | inactive
29 | CN1C(CCl)Nc2cc(Cl)c(S(N)(=O)=O)cc2S1(=O)=O (stereo not drawn) | inactive
30 | C[C@@H](CN(C)C)CN1c2ccccc2Sc2ccccc21 | inactive
31 | CCN(CC)C(=O)/C(C#N)=C/c1cc(O)c(O)c([N+](=O)[O-])c1 | inactive
32 | OCc1ccccc1O | inactive
33 | c1ccc(CNCCNCc2ccccc2)cc1 | inactive
